40 molecules from PubChem BioAssay (NCI) can be followed below.

The panel holds about 83,000 compounds, 20% with a hit somewhere; the sample as a whole holds those more often.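 The endpoint reported here, percent growth, reads 100 for growth as untreated, 0 for no net growth and -100 for all cells dead.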 Unmarked numbers belong to inactive results. Calls of active or inactive are those of the source. The calls were made as follows: active = growth percent below 10; inactive = the rest.

The subject of this assay is HL-60(TB) leukemia. Briefly: NCI-60 one-dose screen, 48 h (100 = growth as untreated, 0 = no growth, -100 = all killed). The conditions noted are these: 10 µM unless noted.
As for `COc1cc2c(cc1OCCCCn1c(-c3cc(=O)c4ccccc4o3)nc3ccccc31)N=C[C@@H]1CCCN1C2=O`, the growth was 91.2%.

Turning to `CS(=O)(=O)N1CCc2c(-c3cnc(N)nc3)nc(N3CCOCC3)nc21`, the growth is 34.9%.

`CCOC(=O)C1=C(c2ccccc2)N=C2SC=C(c3ccc(Cl)cc3)N2C1c1ccc(Br)cc1` (stereo not given): the growth was 55.2%.

With `CC(C)C[C@@H](NC(=O)[C@@H](Cc1ccccc1)NC(=O)c1cnccn1)B1O[C@H]2[C@H](O)[C@@H](C(=O)NCCCC[C@@H]3NC(=O)[C@@H](Cc4ccccc4)NC(=O)[C@H](CC(=O)O)NC(=O)CNC(=O)[C@H](CCCN=C(N)N)NC3=O)O[C@@H](CN)[C@H]2O1`, the growth was -1.86% (active).

`N=C(N)c1ccc(-c2ccc(-c3cc(Cl)cc(Cl)c3)s2)cc1`: the growth is -57.6% (active).

On to `C#Cc1cccc(Nc2ncnc3cc(OCCOC)c(OCCOC)cc23)c1`, for which the growth was 49.2%.

Regarding `O=C(CCl)NCCNc1nccc(Nc2ccc(S(=O)(=O)Nc3ccccn3)cc2)n1`, the growth was 10.2%.

Turning to `COC(=O)C1=Nc2ccc(F)cc2/C1=C/c1sc(=S)[nH]c1O`, the growth was -28.8% (active).

Turning to `CNCCOc1nc2c3cnccc3cc(-c3cc(OC)c(OC)c(OC)c3)c2c2ccncc12`, the growth is -25.8% (active).

As to `CN(C)Cc1ccc(NC(=O)c2cncc(C#Cc3cnc(N)c4ncccc34)c2)cc1C(F)(F)F`, the growth was 31.1%.

Turning to `Oc1ccccc1-c1nc2c3ccccc3c3ccccc3c2o1`, the growth was 88%.

In the case of `Cc1nn(-c2ccccc2)c(Cl)c1/C=C/C(=O)c1ccc(F)cc1`, the growth was 47.1%.

For `Cc1cn(-c2cc(NC(=O)c3cccc(C#Cc4cccc5[nH]nc(N)c45)c3)cc(C(F)(F)F)c2)cn1`, the growth is 12.5%.

Consider `CNC(=O)c1cc(COc2nnc(Nc3ccc(Cl)cc3)c3ccoc23)ccn1`, for which the growth was 120%.

Take `CC(NC(=O)C(C)Oc1ccc(Cl)cc1Cl)C(=O)O` (stereo not given): the growth was 105%.

Turning to `Cc1cc(=O)c2cc3nc(-c4cccnc4)oc3c(Br)c2o1`, the growth is 84.9%.

Consider `COc1ccc(C2=NN(c3nc(-c4ccc(OC)cc4)c(C#N)c(=O)n3C)C(=O)CC2)cc1`, for which the growth was 99.5%.

In the case of `Cc1ccc(-c2csc(NC(=O)CSc3nc(-c4ccccc4)cc(=O)[nH]3)n2)cc1`, the growth is 49.4%.

Regarding `O=Nc1ccc2ccccc2c1O`, the growth was 74.3%.

Regarding `O=C(O)CCCc1cnc2c3sccc3nc(SCc3c(Cl)cccc3Cl)n12`, the growth was -26.5% (active).

Take `Cc1cccc(CNc2c3ccccc3nc3ccccc23)c1`: the growth was 12.5%.

On to `COc1cc(C(=O)/C=C/c2c(-c3cccs3)nc3sccn23)cc(OC)c1OC`, for which the growth was 1.04% (active).

Take `CCOc1cc(Cl)c(C(C)NC(=O)c2cccc(OC)c2)cc1OCC` (stereo not given): the growth is -32.8% (active).

As for `CC(=O)[C@@H]1CC[C@]2(C(N)=O)CC[C@]3(C)[C@H](CC[C@@H]4[C@@]5(C)CCCNC(C)(C)[C@@H]5CC[C@]43C)[C@@H]12`, the growth was 91%.

For the molecule `COc1ccc(-c2nc(SC(C)C)nc(NNC(N)=S)c2C#N)cc1`, the growth is 14.3%.

Turning to `O=C1NC(=O)/C(=C\c2ccccc2)C2=C1CCCC2`, the growth is -33.3% (active).

For the molecule `N#C/C(=C\C=C\c1ccc(-c2cc(Cl)ccc2Cl)o1)c1nc2ccccc2s1`, the growth was 97.7%.

As to `Cc1ccc(C(=O)O)o1`, the growth was 101%.

Turning to `CCCCC1=c2c([nH]c3ccc(OC)cc23)=NC2C=CC=NC12` (stereo not given), the growth was 80.5%.

Consider `CN(C)CCN1C(=O)c2c(c3c4ccccc4n4c3c3c2c2ccccc2n3C2CC(O)C(O)C4(C)O2)C1=O` (stereo not given), for which the growth is 32.5%.

With `Cc1cc(=O)[nH]c(=O)n1Cc1cn(-c2c3ccccc3nc3ccccc23)nn1`, the growth was 16.3%.

Regarding `CCN(CC)CCCC(C)NC(=S)N/N=C(\C)c1ccccn1` (stereo not given), the growth was -3.79% (active).

Take `O=C(Nc1ccc(Nc2cc(Nc3ccccc3)ncn2)cc1)Nc1cc(C(F)(F)F)ccc1F`: the growth is 106%.

Take `NC(CC(N)C(=O)O)C(=O)O` (stereo not given): the growth is 110%.

As for `NC1N=C(SCC(=O)N2CCN(c3cc4c(cc3F)c(=O)c(C(=O)O)cn4C3CC3)CC2)NC(=O)/C1=C/c1ccc(Cl)cc1` (stereo not given), the growth was 102%.

Take `O=C1Nc2ccc(Cl)cc2/C1=N/c1nc(-c2ccc(F)cc2)cs1`: the growth was -36.7% (active).

As to `CC1=C2[C@@H](CC1)[C@]1(C)O[C@@](C(C)C)(C[C@H]1OC(=O)[C@H](C)O)[C@H]2OC(=O)/C=C/c1ccccc1`, the growth is 89.1%.

For `NC(=O)C1=C[C@H]2[C@H]3C=C[C@@]2(O)C(=O)O[C@@H]3O1`, the growth is 41.6%.

As to `COc1ccc(C2=NN(C(=O)c3cc(OC)c(OC)c(OC)c3)C(c3ccc(C#N)cc3)C2)cc1OC` (stereo not given), the growth is 4.24% (active).

On to `COC(=O)/C=C1\SC(=Nc2ccc(F)cc2)N(CCc2c[nH]c3ccccc23)C1=O`, for which the growth is 73.7%.
